# Experimental data: publication PMC7862700, “An all-to-all approach to the identification of sequence-specific readers for epigenetic DNA modifications on cytosine”
# Experiments:
# Assay in all cases: DAPPL (digital affinity profiling via proximity ligation, sequencing); 10 mM Tris-HCl pH 7.5, 50 mM NaCl, 1 mM DTT, 4% glycerol, room temperature, 30 min; GST-TFs on glutathione beads, 16-mer random dsDNA library, 0.1% formaldehyde crosslink after washing; high values mean tight binding
# FLI1 = target: T1, FLI1 (Homo sapiens, UniProt Q01543 1-452); settings: protein: recombinant; tags: N-terminal GST; dsDNA, one strand shown
# T1 sequence: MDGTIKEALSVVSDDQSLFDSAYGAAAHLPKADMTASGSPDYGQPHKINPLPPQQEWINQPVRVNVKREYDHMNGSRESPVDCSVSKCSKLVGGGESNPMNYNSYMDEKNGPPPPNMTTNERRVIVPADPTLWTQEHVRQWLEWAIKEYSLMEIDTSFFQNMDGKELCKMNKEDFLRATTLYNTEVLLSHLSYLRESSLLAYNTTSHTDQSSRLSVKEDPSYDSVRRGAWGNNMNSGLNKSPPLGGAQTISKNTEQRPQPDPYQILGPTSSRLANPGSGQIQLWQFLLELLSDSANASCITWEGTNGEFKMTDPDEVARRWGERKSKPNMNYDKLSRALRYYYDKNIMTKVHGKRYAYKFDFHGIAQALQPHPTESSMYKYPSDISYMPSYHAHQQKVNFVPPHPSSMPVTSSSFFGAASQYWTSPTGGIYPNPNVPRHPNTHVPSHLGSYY
# Procedure, shortened: (§1)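 GST fusions of human transcription factors were expressed in yeast and captured with glutathione beads. Once given DNA barcodes and pooled alongside a tag-only sample, they were incubated for 30 min at room temperature with 200 nmole of a random double-stranded 16-mer DNA library in Tris/NaCl/DTT/glycerol buffer, then washed, crosslinked (0.1% formaldehyde), proximity-ligated, PCR-amplified and sequenced on an Illumina NextSeq500. The binding signal of each hexamer is its read frequency for a factor divided by its frequency for the tag-only sample.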
# ELK1 = target: T2, ELK1 (Homo sapiens, UniProt P19419 1-428); settings: protein: recombinant; tags: N-terminal GST; dsDNA, one strand shown
# T2 sequence: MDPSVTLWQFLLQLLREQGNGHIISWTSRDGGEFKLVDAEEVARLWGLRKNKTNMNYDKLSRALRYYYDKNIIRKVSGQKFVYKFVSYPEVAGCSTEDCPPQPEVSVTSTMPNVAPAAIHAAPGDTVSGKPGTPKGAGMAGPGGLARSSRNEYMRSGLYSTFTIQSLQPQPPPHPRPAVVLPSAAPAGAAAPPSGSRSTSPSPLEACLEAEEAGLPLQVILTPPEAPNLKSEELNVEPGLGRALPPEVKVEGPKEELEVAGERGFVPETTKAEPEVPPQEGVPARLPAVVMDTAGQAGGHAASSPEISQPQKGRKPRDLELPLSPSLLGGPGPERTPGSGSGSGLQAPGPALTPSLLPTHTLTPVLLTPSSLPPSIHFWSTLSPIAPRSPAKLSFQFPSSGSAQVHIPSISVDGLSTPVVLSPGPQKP
# Procedure, shortened: as §1
# GABPA = target: T3, GABPA (Homo sapiens, UniProt Q06546 1-454); settings: protein: recombinant; tags: N-terminal GST; dsDNA, one strand shown
# T3 sequence: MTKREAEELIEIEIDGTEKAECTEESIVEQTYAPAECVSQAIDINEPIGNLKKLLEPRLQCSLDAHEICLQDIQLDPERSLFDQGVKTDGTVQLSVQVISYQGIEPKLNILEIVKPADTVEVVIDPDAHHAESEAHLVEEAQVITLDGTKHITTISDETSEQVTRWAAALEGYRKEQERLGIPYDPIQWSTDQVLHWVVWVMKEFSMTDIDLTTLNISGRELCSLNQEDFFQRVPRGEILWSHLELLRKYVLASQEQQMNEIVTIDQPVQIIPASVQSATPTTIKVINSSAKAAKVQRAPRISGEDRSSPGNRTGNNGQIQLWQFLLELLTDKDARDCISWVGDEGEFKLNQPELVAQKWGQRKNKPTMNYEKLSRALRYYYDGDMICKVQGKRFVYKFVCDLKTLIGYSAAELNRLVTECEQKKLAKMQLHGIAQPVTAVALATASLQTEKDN
# Procedure, shortened: as §1
# ERG = target: T4, ERG (Homo sapiens, UniProt P11308 1-479); settings: protein: recombinant; tags: N-terminal GST; dsDNA, one strand shown
# T4 sequence: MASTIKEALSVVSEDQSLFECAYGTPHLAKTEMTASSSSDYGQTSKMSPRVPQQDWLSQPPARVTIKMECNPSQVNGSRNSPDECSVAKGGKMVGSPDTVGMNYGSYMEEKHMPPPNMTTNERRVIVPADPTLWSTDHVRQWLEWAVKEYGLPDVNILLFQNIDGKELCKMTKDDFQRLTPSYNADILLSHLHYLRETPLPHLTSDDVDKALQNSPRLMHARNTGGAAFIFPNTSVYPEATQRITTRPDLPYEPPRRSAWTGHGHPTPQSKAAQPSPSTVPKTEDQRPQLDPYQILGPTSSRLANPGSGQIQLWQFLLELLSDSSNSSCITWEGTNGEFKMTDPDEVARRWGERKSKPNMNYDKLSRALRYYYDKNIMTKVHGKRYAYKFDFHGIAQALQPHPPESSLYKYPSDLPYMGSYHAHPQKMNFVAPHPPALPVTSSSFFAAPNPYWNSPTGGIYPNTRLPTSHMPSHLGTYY
# Procedure, shortened: as §1
# ELF1 = ELF1 (Homo sapiens, UniProt P32519 1-619); settings: protein: recombinant; tags: N-terminal GST; dsDNA, one strand shown
# Chain of ELF1 (P32519 whole entry): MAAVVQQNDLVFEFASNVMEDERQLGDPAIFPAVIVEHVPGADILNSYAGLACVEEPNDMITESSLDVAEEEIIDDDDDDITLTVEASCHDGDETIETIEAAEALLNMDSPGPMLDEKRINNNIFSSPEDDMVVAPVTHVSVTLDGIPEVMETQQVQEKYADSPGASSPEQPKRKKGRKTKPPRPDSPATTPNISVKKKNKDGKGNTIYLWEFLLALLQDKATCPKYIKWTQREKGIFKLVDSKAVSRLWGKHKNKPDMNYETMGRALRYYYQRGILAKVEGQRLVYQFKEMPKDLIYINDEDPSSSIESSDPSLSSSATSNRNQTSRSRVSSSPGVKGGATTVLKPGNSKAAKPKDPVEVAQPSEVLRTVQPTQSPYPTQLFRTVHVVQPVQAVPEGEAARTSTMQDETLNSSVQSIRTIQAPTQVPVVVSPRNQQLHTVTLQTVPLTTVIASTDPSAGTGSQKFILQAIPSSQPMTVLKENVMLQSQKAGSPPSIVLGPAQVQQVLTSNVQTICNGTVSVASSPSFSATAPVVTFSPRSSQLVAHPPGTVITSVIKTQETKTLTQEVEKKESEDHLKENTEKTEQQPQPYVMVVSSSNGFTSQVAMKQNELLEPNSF
# Procedure, shortened: as §1
# EHF = target: T5, EHF (Homo sapiens, UniProt Q9NZC4 1-300); settings: protein: recombinant; tags: N-terminal GST; dsDNA, one strand shown
# T5 sequence: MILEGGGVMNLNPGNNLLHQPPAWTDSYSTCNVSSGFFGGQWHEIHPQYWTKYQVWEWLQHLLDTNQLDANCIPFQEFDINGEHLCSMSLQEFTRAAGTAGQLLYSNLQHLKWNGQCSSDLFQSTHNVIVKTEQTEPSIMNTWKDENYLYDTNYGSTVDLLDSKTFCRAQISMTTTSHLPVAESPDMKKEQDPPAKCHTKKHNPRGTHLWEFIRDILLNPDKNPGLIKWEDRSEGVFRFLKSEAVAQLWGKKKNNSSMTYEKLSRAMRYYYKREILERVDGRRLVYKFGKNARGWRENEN
# Procedure, shortened: as §1
# SPI1 = SPI1 (Homo sapiens, UniProt P17947 1-270); settings: protein: recombinant; tags: N-terminal GST; dsDNA, one strand shown
# Procedure, shortened: as §1
# SPIB = SPIB (Homo sapiens, UniProt Q01892 1-262); settings: protein: recombinant; tags: N-terminal GST; dsDNA, one strand shown
# Chain of SPIB (Q01892 whole entry): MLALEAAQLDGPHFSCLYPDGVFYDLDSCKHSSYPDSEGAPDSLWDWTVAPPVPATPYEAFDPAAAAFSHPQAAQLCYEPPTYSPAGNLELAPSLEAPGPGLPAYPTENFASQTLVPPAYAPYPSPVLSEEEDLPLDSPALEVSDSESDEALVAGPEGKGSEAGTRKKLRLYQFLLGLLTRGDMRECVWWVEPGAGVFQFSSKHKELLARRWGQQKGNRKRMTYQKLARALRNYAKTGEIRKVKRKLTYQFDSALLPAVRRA
# Procedure, shortened: as §1
# ELK3 = target: T6, ELK3 (Homo sapiens, UniProt P41970 1-407); settings: protein: recombinant; tags: N-terminal GST; dsDNA, one strand shown
# T6 sequence: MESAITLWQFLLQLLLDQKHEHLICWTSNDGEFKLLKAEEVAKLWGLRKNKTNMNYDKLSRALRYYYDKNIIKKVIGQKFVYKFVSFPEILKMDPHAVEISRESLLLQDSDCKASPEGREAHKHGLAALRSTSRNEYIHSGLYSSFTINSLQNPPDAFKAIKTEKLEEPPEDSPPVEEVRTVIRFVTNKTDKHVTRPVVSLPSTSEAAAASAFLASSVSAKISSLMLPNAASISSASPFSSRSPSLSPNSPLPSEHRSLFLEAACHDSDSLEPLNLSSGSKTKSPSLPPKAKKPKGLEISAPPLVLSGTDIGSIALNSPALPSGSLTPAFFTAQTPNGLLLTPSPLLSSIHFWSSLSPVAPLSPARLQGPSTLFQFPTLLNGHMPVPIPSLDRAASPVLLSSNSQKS
# Procedure, shortened: as §1
# FEV = target: T7, FEV (Homo sapiens, UniProt Q99581 1-238); settings: protein: recombinant; tags: N-terminal GST; dsDNA, one strand shown
# T7 sequence: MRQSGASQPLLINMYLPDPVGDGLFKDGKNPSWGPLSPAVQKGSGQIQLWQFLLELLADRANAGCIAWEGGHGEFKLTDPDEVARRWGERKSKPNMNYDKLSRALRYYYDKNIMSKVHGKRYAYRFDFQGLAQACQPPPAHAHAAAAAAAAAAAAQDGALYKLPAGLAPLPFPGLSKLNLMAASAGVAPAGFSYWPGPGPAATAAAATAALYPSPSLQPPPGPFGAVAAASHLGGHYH
# Procedure, shortened: as §1
# ETV5 = ETV5 (Homo sapiens, UniProt P41161 1-510); settings: protein: recombinant; tags: N-terminal GST; dsDNA, one strand shown
# Chain of ETV5 (P41161 whole entry): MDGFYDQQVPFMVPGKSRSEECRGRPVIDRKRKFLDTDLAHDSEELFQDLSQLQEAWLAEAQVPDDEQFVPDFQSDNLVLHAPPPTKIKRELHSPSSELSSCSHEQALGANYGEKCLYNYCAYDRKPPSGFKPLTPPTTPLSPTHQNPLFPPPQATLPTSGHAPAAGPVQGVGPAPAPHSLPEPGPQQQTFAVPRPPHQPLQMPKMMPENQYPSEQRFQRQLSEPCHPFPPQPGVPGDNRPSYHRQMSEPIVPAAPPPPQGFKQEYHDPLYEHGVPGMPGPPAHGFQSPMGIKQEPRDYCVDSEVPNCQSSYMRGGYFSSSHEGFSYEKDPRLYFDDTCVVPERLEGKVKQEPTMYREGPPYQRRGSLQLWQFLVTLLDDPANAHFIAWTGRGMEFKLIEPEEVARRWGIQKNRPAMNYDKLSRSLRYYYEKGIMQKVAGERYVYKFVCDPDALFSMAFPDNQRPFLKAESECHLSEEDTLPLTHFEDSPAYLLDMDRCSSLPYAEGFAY
# Procedure, shortened: as §1
# HSF1 = HSF1 (Homo sapiens, UniProt Q00613 1-529); settings: protein: recombinant; tags: N-terminal GST; chain copies: 3; dsDNA, one strand shown
# Chain of HSF1 (Q00613 whole entry): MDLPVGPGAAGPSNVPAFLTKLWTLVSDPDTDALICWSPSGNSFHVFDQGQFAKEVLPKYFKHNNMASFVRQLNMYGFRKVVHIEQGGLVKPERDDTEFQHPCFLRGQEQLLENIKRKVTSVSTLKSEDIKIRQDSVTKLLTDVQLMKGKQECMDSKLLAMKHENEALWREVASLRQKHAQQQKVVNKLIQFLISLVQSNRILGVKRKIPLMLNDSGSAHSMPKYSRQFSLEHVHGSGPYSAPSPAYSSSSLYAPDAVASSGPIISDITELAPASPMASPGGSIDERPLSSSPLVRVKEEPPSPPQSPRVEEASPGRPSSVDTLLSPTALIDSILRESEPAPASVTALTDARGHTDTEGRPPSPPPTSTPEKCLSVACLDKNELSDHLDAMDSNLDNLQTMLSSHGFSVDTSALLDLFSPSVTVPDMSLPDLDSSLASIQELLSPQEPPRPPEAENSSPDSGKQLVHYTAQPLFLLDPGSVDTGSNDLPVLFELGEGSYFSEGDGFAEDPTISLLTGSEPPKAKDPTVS
# Procedure, shortened: as §1
# SPIC = target: T8, SPIC (Homo sapiens, UniProt Q8N5J4 1-248); settings: protein: recombinant; tags: N-terminal GST; dsDNA, one strand shown
# T8 sequence: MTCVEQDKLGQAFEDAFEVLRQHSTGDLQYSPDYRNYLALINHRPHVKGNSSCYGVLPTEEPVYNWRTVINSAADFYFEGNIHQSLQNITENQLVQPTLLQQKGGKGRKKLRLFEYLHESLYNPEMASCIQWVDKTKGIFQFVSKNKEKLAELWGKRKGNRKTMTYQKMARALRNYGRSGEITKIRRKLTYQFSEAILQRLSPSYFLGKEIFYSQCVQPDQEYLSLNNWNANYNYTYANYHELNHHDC
# Procedure, shortened: as §1
# ELF4 = ELF4 (Homo sapiens, UniProt Q99607 1-663); settings: protein: recombinant; tags: N-terminal GST; dsDNA, one strand shown
# Chain of ELF4 (Q99607 whole entry): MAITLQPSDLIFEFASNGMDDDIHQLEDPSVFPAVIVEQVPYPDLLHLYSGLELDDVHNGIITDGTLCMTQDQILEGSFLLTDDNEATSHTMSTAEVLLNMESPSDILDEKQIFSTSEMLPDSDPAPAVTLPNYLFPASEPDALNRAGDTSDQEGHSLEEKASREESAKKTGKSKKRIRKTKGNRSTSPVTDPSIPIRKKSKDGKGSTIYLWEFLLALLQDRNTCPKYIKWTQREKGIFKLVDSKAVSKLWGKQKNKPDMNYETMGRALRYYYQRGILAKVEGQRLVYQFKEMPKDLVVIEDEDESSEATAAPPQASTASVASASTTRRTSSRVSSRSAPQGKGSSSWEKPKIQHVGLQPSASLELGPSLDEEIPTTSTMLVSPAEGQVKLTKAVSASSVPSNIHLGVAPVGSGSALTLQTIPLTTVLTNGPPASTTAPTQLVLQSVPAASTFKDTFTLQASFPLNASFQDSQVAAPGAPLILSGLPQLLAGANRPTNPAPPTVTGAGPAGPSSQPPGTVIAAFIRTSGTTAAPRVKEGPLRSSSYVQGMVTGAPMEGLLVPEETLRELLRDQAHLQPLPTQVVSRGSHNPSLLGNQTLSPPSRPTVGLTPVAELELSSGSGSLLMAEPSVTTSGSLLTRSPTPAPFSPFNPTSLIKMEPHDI
# Procedure, shortened: as §1
# ELK4 = target: T9, ELK4 (Homo sapiens, UniProt P28324-2 1-405); settings: protein: recombinant; tags: N-terminal GST; dsDNA, one strand shown
# T9 sequence: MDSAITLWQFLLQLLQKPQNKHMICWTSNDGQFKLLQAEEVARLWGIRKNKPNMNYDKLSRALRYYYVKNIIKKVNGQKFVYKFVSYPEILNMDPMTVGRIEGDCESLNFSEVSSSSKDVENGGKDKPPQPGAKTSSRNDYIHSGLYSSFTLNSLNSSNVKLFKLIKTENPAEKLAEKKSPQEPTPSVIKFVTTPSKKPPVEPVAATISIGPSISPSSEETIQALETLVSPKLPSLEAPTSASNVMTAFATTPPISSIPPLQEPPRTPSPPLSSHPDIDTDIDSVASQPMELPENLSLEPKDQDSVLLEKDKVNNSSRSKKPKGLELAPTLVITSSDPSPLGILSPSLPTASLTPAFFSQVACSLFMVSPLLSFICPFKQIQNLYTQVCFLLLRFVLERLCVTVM
# Procedure, shortened: as §1
# ETV2 = target: T10, ETV2 (Homo sapiens, UniProt O00321 1-342); settings: protein: recombinant; tags: N-terminal GST; dsDNA, one strand shown
# T10 sequence: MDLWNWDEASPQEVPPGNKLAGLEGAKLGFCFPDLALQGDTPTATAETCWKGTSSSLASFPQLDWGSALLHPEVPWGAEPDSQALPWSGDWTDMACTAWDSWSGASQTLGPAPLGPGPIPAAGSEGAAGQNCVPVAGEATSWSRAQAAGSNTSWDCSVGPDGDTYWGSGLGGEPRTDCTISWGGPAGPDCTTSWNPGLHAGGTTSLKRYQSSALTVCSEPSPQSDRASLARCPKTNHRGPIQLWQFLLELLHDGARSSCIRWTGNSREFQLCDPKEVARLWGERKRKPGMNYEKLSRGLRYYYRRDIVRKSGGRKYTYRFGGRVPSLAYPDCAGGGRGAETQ
# Procedure, shortened: as §1
# ELF3 = target: T11, ELF3 (Homo sapiens, UniProt P78545 1-371); settings: protein: recombinant; tags: N-terminal GST; dsDNA, one strand shown
# T11 sequence: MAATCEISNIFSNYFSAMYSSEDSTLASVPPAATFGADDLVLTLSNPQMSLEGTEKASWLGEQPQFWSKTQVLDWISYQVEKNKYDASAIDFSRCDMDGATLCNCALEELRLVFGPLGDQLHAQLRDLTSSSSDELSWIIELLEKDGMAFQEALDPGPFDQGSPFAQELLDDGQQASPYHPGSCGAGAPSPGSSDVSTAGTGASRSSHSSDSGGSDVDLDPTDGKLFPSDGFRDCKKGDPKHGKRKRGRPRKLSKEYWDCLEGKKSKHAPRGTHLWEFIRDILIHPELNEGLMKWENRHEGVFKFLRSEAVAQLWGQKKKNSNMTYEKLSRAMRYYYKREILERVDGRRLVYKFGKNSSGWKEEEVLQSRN
# Procedure, shortened: as §1
# CRX = CRX (Homo sapiens, UniProt O43186 1-299); settings: protein: recombinant; tags: N-terminal GST; dsDNA, one strand shown
# Chain of CRX (O43186 whole entry): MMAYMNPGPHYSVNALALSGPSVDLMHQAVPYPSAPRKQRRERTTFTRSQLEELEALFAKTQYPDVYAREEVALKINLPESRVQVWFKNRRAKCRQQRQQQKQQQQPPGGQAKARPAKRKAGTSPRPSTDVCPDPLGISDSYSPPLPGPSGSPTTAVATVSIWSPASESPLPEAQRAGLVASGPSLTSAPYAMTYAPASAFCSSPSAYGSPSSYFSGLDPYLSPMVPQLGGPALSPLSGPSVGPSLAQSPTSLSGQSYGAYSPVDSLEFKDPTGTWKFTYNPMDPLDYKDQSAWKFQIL
# Procedure, shortened: as §1
# ETV1 = ETV1 (Homo sapiens, UniProt P50549 1-477); settings: protein: recombinant; tags: N-terminal GST; dsDNA, one strand shown
# Chain of ETV1 (P50549 whole entry): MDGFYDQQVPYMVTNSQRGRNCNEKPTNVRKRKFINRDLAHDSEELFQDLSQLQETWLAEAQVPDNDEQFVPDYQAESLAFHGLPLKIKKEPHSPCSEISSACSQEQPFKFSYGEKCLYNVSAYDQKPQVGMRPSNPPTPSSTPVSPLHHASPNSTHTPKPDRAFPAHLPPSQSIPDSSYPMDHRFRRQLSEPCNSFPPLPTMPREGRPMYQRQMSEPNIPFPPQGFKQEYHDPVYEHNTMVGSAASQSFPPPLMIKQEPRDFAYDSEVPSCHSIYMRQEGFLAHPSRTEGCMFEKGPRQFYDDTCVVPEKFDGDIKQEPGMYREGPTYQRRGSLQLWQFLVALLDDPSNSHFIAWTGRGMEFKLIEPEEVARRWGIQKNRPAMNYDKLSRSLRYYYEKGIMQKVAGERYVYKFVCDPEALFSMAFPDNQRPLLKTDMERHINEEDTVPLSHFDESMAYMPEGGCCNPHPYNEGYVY
# Procedure, shortened: as §1
sequence,measurement,setting,value
TGTTTC,binding signal,FLI1,"1.91 fold enrichment (6-mer frequency, TF over GST control)"
same,binding signal,ELK1,"1.85 fold enrichment (6-mer frequency, TF over GST control)"
same,binding signal,GABPA,"1.59 fold enrichment (6-mer frequency, TF over GST control)"
same,binding signal,ERG,"1.97 fold enrichment (6-mer frequency, TF over GST control)"
same,binding signal,ELF1,"1.8 fold enrichment (6-mer frequency, TF over GST control)"
same,binding signal,EHF,"1.79 fold enrichment (6-mer frequency, TF over GST control)"
same,binding signal,SPI1,"1.69 fold enrichment (6-mer frequency, TF over GST control)"
same,binding signal,SPIB,"1.74 fold enrichment (6-mer frequency, TF over GST control)"
same,binding signal,ELK3,"1.61 fold enrichment (6-mer frequency, TF over GST control)"
same,binding signal,FEV,"1.97 fold enrichment (6-mer frequency, TF over GST control)"
same,binding signal,ETV5,"1.83 fold enrichment (6-mer frequency, TF over GST control)"
same,binding signal,HSF1,"1.43 fold enrichment (6-mer frequency, TF over GST control)"
same,binding signal,SPIC,"1.49 fold enrichment (6-mer frequency, TF over GST control)"
same,binding signal,ELF4,"1.73 fold enrichment (6-mer frequency, TF over GST control)"
same,binding signal,ELK4,"1.55 fold enrichment (6-mer frequency, TF over GST control)"
same,binding signal,ETV2,"1.69 fold enrichment (6-mer frequency, TF over GST control)"
same,binding signal,ELF3,"1.68 fold enrichment (6-mer frequency, TF over GST control)"
same,binding signal,CRX,"1.17 fold enrichment (6-mer frequency, TF over GST control)"
same,binding signal,ETV1,"1.84 fold enrichment (6-mer frequency, TF over GST control)"
